High-throughput results from PubChem.
CXXC DNA block: inhibitors of human MLL CXXC domain-DNA interaction. MLL-CXXC / FITC-HOXA9 DNA fluorescence polarization. hit rate 0.037% among 290,000. Potency, µM (top dose mostly 115 µM), usual class: inhibitors; active means well fitted inhibition curve with a large enough effect in the polarisation, with a control signal flat, not every such curve was filed as active; inconclusive means small, poorly fitted or top-dose-only effect, or effect the other way, or a change in a side signal; inactive means no such curve, though single readings can be large or run the other way; the % refers to the polarisation
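Steps: dispense CXXC domain solution (7 uM) → pin compounds or unlabeled HOX-A9 DNA control → 5 min ambient → add FLSN-HOX-A9 solution (50 nM) → spin → 30 min ambient → fluorescence polarization. Tris pH 7.5/NaCl/DTT/BSA buffer.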
Menin MLL FP TR: inhibitors of human menin-MLL interaction, mutant MLL peptide | hit rate 0.23% among 270,000 | Potency, µM (series often up to 61.6 µM), most hits filed as inhibitors | Menin + Texas Red MLL mutant peptide, fluorescence polarization; active means well fitted inhibition curve with a large enough effect in the polarisation, with a control signal flat, not every such curve was filed as active; inconclusive means small, poorly fitted or top-dose-only effect, or effect the other way, or a change in a side signal; inactive means no such curve, though single readings can be large or run the other way; the % refers to the polarisation
Target sequence (O00255 whole entry, looked up): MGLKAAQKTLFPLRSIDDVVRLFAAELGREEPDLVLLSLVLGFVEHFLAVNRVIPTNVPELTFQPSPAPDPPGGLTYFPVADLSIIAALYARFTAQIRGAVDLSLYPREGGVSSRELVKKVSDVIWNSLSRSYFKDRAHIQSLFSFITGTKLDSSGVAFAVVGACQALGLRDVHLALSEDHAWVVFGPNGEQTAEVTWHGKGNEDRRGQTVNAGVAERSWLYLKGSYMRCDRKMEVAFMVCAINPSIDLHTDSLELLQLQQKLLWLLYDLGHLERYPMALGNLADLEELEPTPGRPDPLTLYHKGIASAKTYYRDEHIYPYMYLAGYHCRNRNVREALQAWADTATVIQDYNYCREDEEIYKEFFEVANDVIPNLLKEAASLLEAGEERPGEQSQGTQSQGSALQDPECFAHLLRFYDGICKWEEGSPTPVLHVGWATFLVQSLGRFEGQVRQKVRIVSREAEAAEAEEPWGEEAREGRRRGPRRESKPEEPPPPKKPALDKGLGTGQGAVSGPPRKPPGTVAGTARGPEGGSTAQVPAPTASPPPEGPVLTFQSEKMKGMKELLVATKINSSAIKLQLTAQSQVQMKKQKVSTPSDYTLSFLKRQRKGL
Menin-MLL FL inh: displaces fluorescein MLL peptide from human menin; FP activity change, % at 61.4 µM; 290,000 tested, under 10 active; Fluorescence polarization, fluorescein-MLL peptide displacement from menin; active means well fitted curve in the direction sought with a large enough effect in the polarisation, not every such curve was filed as active; inconclusive means small, poorly fitted or top-dose-only effect, or effect the other way, or a change in a side signal; inactive means no such curve, though single readings can be large or run the other way; the % refers to the polarisation
MLL CXXC Fl: MLL CXXC-DNA interaction inhibition, fluorescein FP. AID 624160. hit rate 70% among 200. Potency, µM (top dose mostly 345 µM), actives largely listed as inhibitors. MLL CXXC-DNA binding, fluorescein FP. shares compounds with CXXC DNA block; further: nearly all actives have a fitted effect of over 80% in size
MLL CXXC TxRed: disrupts human MLL CXXC domain binding to DNA, Texas Red; shares compounds with CXXC DNA block; MLL CXXC-DNA binding, Texas Red fluorescence polarization; Potency, µM (titrated, usually from 345 µM), hits mostly inhibitors; hit rate 40% among 200; AID 624161; further: nearly all actives have a fitted effect of over 75% in size
MLL CXXC HTRF: disrupts human MLL CXXC domain binding to DNA by HTRF | AID 624162 | Potency, µM (series often up to 172 µM), usual class: inhibitors | MLL CXXC-DNA binding, HTRF, biochemical | hit rate 30% among 210 | shares compounds with CXXC DNA block; further: nearly all actives have a fitted effect of over 80% in size
Numbers stand for hits; n = inactive; u = inconclusive; x = no result shown. Only a selection was taken, and hits are over-represented in it overall. Unless noted, the call rests on the fitted dose curve; in most records, active means well fitted inhibition curve with a large enough effect; inconclusive means small, poorly fitted or top-dose-only effect; inactive means no such curve, though single readings can be large or run the other way.

SMILES	CXXC DNA block	Menin MLL FP TR	Menin-MLL FL inh	others
O=C1NC(=O)N(c2ccc3c(c2)OCO3)C(=O)/C1=C/c1ccc(N2CCCCC2)o1	u	n	u
CC(C)CCCC(C)C1CCC2C3C(=O)C=C4CC(O)CC[C@@]4(C)C3CC[C@@]12C (stereo not given in full)	x	u	n
CCOP(=S)(OCC)Oc1ccc(Cl)cc1Cl	x	n	n
CC(=O)N1CCN(c2ccc(OCC3CO[C@@](Cn4ccnc4)(c4ccc(Cl)cc4Cl)O3)cc2)CC1 (stereo not given in full)	x	n	n
CCN(CC)c1ccc(C=C2C(=O)N(C)C(=S)N(C)C2=O)o1	n	n	u
Cc1cc(/C=C2\C(=O)NC(=O)N(c3ccc(Cl)cc3)C2=O)c(C)n1-c1cccc(C(=O)O)c1	n	n	u
O=C(O)c1cccc2c1NC(C(=O)O)C1CC(Sc3ccccc3[N+](=O)[O-])C(Cl)C21 (stereo not given)	n	22µM	n
CN1C(=O)C(=Cc2ccccc2OCc2ccccc2Cl)C(=O)N(C)C1=O	n	n	n
N[C@@H](Cc1ccc(O)cc1)C(=O)O	n	n	n
COc1ccc(CCN)cc1O	n	u	n
CCCCOCCCn1c(N)c(C(=O)OCCOC)c2nc3ccccc3nc21	n	28µM	n
NC(Cc1cc(O)c(O)cc1O)C(=O)O (stereo not given)	u	u	u	MLL CXXC Fl=18µM;MLL CXXC TxRed=u;MLL CXXC HTRF=31µM
COc1ccc(/C=C2/C(=O)NC(=O)N(C3CCCCC3)C2=O)cc1CSc1ccccn1	u	u	n	MLL CXXC Fl=142µM;MLL CXXC TxRed=142µM;MLL CXXC HTRF=77µM
C[C@@H]1C(=O)O[C@@H]2C[C@]34[C@H]5C[C@@H](C(C)(C)C)[C@@]36[C@@H](OC(=O)[C@@H]6O)O[C@@]4(C(=O)O5)[C@@]12O	x	n	n
CCCCCCCCCCCCOCCOCCOCCOCCOCCOCCOCCOCCOCCO	n	u	n
Cc1cc(OCC(=O)N[C@@H](Cc2ccccc2)C(=O)O)c2c3c(c(=O)oc2c1)CCCC3	n	n	n
COc1ccc(C=C2C(=O)N(C)C(=O)N(C)C2=O)cc1CSc1ccccn1	u	n	n
O=C(O)CCn1cc(C=C2C(=O)NC(=S)NC2=O)c(-c2ccccc2)n1	32µM	n	n	MLL CXXC Fl=4µM;MLL CXXC TxRed=89µM;MLL CXXC HTRF=6.1µM
O=C(Nc1ccc(F)cc1F)c1cccnc1Oc1cccc(C(F)(F)F)c1	n	32µM	n
Cc1cc(/C=C2\C(=O)NC(=O)N(c3ccc(Br)cc3)C2=O)c(C)n1-c1cc(C(=O)O)cc(C(=O)O)c1	7.9µM	n	n	MLL CXXC Fl=18µM;MLL CXXC TxRed=40µM;MLL CXXC HTRF=39µM
Cc1cc(/C=C2\C(=O)NC(=O)N(c3cccc(Br)c3)C2=O)c(C)n1C	n	n	n
CCOC(=O)N1CC(C)N(/[N+]([O-])=N/Oc2ccc([N+](=O)[O-])cc2[N+](=O)[O-])CC1C (stereo not given)	x	u	n
CCCCn1c(N)c(C(=O)OCCOC)c2nc3ccccc3nc21	n	x	n
CCn1nc(/C=C/c2ccccc2)nc2c(=O)n(C)c(=O)nc1-2	n	n	n
COc1ccc(-c2cn(CCO)nc2-c2ccc(OC)cc2)cc1	u	u	n
SMILES	CXXC DNA block	Menin MLL FP TR	Menin-MLL FL inh	others
CN1C(=O)C(=Cc2ccccc2OCc2ccc(C(=O)O)cc2)C(=O)N(C)C1=O	20µM	n	n	MLL CXXC Fl=u;MLL CXXC TxRed=142µM;MLL CXXC HTRF=61µM
C[C@@H]1O[C@@H](O[C@H]2CC[C@@H](O[C@H]3[C@H](O)C[C@H](c4ccc5c(c4O)C(=O)C4=C(C5=O)[C@@]5(O)C(=O)C[C@](C)(O[C@H]6CC[C@H](O[C@H]7C=CC(=O)[C@H](C)O7)[C@H](C)O6)C[C@@]5(O)C=C4)O[C@@H]3C)O[C@H]2C)C=CC1=O	x	u	n
CNC(=O)Oc1ccc2c(c1)C1(C)CCN(C)C1N2C (stereo not given)	x	n	n
Cc1cc(/C=C2\C(=O)NC(=O)N(c3cccc(F)c3)C2=O)c(C)n1-c1cc(C(=O)O)cc(C(=O)O)c1	16µM	n	n	MLL CXXC Fl=89µM;MLL CXXC TxRed=u;MLL CXXC HTRF=122µM
C[C@]12O[C@H](C[C@]1(O)CO)n1c3ccccc3c3c4c(c5c6ccccc6n2c5c31)CNC4=O	n	u	n
CCC(=O)Oc1ccc2c(c1)CCC1C2CC[C@]2(C)C(OC(=O)CC)CCC12 (stereo not given in full)	x	u	n
O=C(O)CCn1cc(C=C2C(=O)NC(=S)NC2=O)c(-c2cc3ccccc3oc2=O)n1	n	n	u
CN1C(=O)C(=Cc2ccc(N3CCCCC3)o2)C(=O)N(C)C1=S	n	25µM	u
CSC[C@H](NC(=O)COc1cc2c(c3oc(=O)c(C)c(C)c13)CCC(C)(C)O2)C(=O)O	u	n	n	MLL CXXC Fl=u;MLL CXXC TxRed=u;MLL CXXC HTRF=n
C[C@H](CCC(=O)O)[C@H]1CC[C@@H]2[C@H]3[C@@H](CC[C@@]21C)[C@]1(C)CC[C@H](O)C[C@@H]1C[C@@H]3O	x	u	n
O=C(O)c1cc(Oc2ccc([N+](=O)[O-])cc2)cc(Oc2ccc([N+](=O)[O-])cc2)c1	x	u	n
Cc1cccc2c3c(ccc12)C1=C(C(=O)C3=O)[C@@H](C)CO1	x	u	n
COc1cccc2c1C(=O)c1c(O)c3c(c(O)c1C2=O)C[C@@](O)(C(=O)CO)C[C@@H]3O[C@H]1C[C@H](N)[C@H](OC2CCCCO2)[C@H](C)O1 (stereo not given in full)	63µM	u	u	MLL CXXC Fl=36µM;MLL CXXC TxRed=45µM;MLL CXXC HTRF=n
O=C(NC(=O)c1c(F)cccc1F)Nc1ccc(Cl)c(Oc2ncc(C(F)(F)F)cc2Cl)c1	n	n	n
CC(C)(C)C(=O)C(Oc1ccc(Cl)cc1)n1ccnc1 (stereo not given)	n	n	u
CCn1nc(-c2cccs2)nc2c(=O)n(C)c(=O)nc1-2	u	u	n	MLL CXXC Fl=u;MLL CXXC TxRed=u;MLL CXXC HTRF=n
CS(=O)c1ccc(-c2nc(-c3ccc(F)cc3)c(-c3ccncc3)[nH]2)cc1 (stereo not given)	x	n	u
CC(=O)c1ccc2c(c1)C1C(Cl)C(Sc3ccccc3[N+](=O)[O-])CC1C(C(=O)O)N2 (stereo not given)	u	u	n
CCOP(=O)(OCC)O/C(=C/Cl)c1ccc(Cl)cc1Cl	63µM	n	u	MLL CXXC Fl=159µM;MLL CXXC TxRed=n;MLL CXXC HTRF=n
O=C(Nc1cccc(C(=O)Nc2cc(C(=O)Nc3ccc([S+](=O)([O-])[O-])c4cc([S+](=O)([O-])[O-])cc(SOOO)c34)ccc2F)c1)Nc1cccc(C(=O)Nc2cc(C(=O)Nc3ccc([S+](=O)([O-])[O-])c4cc([S+](=O)([O-])[O-])cc([S+](=O)([O-])[O-])c34)ccc2F)c1	x	n	n
NCCc1cc(O)c(O)cc1O	n	40µM	u
